Laboratory results published in PubChem BioAssay (NCATS).
The source made the active and inactive calls. Calls come from the whole dose curve; as a rule, active = well fitted curve in the direction sought with a large enough effect; inconclusive = small, poorly fitted or top-dose-only effect, or another doubt; inactive = no such curve, though single readings can be large or run the other way.

assay: Cellular Toxicity (caspase-3) MRC-5 (AID 659); details: MRC-5 cells, luminescence, normalized: DMSO 0%, 10 µM staurosporine 100%; series mostly up to 91.7 µM
Excerpt: NIH Chemical Genomics Center [NCGC]
NIH Molecular Libraries Screening Centers Network [MLSCN]
National Institutes of Environmental Health Sciences [NIEHS]
National Toxicology Program [NTP]
We have developed a 1536-well cell-based assay for quantitative high throughput screening (qHTS) against a number of cell lines to determine in vitro caspase 3/7 activity of small molecules. This particular assay uses the MRC-5 cell line which is derived from human normal lung fibroblasts.
NCGC Assay Protocol Summary:
The Caspase-Glo 3/7 assay (Promega) is a homogeneous method to measure caspase-3 and caspase-7 activities in cultured cells. The quantitation of caspase 3/7 activity is based on the cleavage of a peptide-aminoluciferin substrate. After caspase cleaves the substrate the free aminoluciferin is liberated and serves as the substrate of luciferase, which generates the light. The luminescent signal is proportional to amount of caspase 3/7 activity present.
Using the Caspase-Glo 3/7 assay, the amount of caspase 3/7 activity was measured in the MRC-5 line with complete culture medium following compound treatment for 16 hours. The assay was performed in opaque white 1536-well plates. In the screen, tamoxifen and staurosporine were used as positive controls. Library compounds were measured for their ability to cause the activation of caspase 3/7 in the cell line, as reflected by an increase in luminescence signal, in a concentration-dependent manner. Data were normalized to the controls for basal activity (DMSO only) and 100% stimulation (10 uM staurosporine). AC50 values were determined from concentration-response data modeled with the standard Hill equation.
qHTS protocol for caspase 3/7 assay in MRC-5 cells
[Step] [Parameter] [Value] [Description]
1. Reagent; 5 uL; 1500 MRC-5 cells/well
2. Time; 5 hr; 37 °C incubation
4. Controls; 23 nL; Tamoxifen 0.23 uM to 100 uM & staurosporine 1.4 pM to 100 uM
5. Time; 16 hr; 37 °C incubation
6. Reagent; 5 uL; Caspase-Glo 3/7 reagent
7. Time; 1 hr; Room Temperature
8. Detection; Luminescence; Viewlux plate reader
Keywords: caspase 3/7, apoptosis, MRC-5 cell line, luminescence, NTPHTS, NTPHTS_NCGC, NIEHS, EPA, DSSTox, MLSMR, MLSCN, NIH Roadmap, qHTS, NCGC

SMILES | outcome
CC(=O)CC(C)C | inactive
O=Cc1cccc(Br)c1 | inactive
CC/C=C/C#N | inactive
NC(=S)NNC(N)=S | inactive
C=CCOC(=O)CCCCCCCC | inactive
CC(C)(O)CCC(C)(C)O | inactive
Cc1cccc2cccnc12 | inactive
O=C(O)c1cc(Cl)cc(Cl)c1 | inactive
BrC/C=C/CBr | inactive
O=C1OC(=O)c2c(Br)c(Br)c(Br)c(Br)c21 | inactive
Cc1cc(C)cc(O)c1 | inactive
C[C@@H]1CC2(OC3C[C@@]4(C)C5=CC[C@H]6C(C)(C)C(O[C@@H]7OC[C@@H](O)[C@H](O)[C@H]7O)CC[C@@]67C[C@@]57CC[C@]4(C)C31)OC(O)C1(C)OC21 (stereo not given in full) | inactive
CCCC=O | inactive
C=CCCCCCC | inactive
CCCCCCCCCCCCC1CO1 (stereo not given) | inactive
Cc1ccccc1C#N | inactive
Nc1cccc(C(F)(F)F)c1 | inactive
CC(C=O)Cc1ccc(C(C)(C)C)cc1 (stereo not given) | inactive
CC(O)CC(C)O (stereo not given) | inactive
CCNc1ccccc1 | inactive

SMILES | outcome
CC(C)C(C)C | inactive
Cc1cccc(Br)c1 | inactive
CC=O | inactive
CC(C)Nc1ccccc1 | inactive
Nc1cccc(S(=O)(=O)O)c1 | inactive
Cc1ccc(N(C)C)cc1 | inactive
CC1CCCO1 (stereo not given) | inactive
COC(=O)CCCC(=O)OC | inactive
O=C(Cl)c1ccccc1[N+](=O)[O-] | inactive
O=Nc1ccc(NO)cc1 | inactive
c1ccc(Nc2ccccc2)cc1 | inactive
Cc1cccc(C)c1[N+](=O)[O-] | inactive
Nc1ccccc1[N+](=O)[O-] | inactive
CC(=O)OCCC(C)C | inactive
Cc1c(N)cccc1[N+](=O)[O-] | inactive
CCOC(=O)C(C)C(C)=O (stereo not given) | inactive
CCOc1ccccc1N | inactive
CC(C)=CCC/C(C)=C/C=O | inactive
O=C(O)c1ccccc1C(=O)O | inactive
CC(=O)Nc1ccc(N)cc1 | inactive
